# CHO-K1 Ca antag – counter-screen for M1 antagonists: effect in parental CHO-K1 cells. ATP-induced calcium, Fluo-8 fluorescence. inhibition, % at 3 µM. 0.6% of 360,000 active. AID 602250;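 active means inhibition above a per-plate cutoff, the plate's mean sample inhibition plus 3 SD, cut at about 24% in these data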;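 further: 0% = DMSO plus EC80 ATP and 100% = DMSO alone without ATP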
# CHRM1 agonist – human M1 muscarinic receptor agonists, primary screen, Fluo-8 calcium fluorescence, CHO-K1 cells, HTS. Muscarinic acetylcholine receptor M1 (Homo sapiens), P11229. CHO-K1 hM1, agonist mode; 0% DMSO, 100% acetylcholine EC100. activation, % at 3 µM. 0.33% of 360,000 active;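 active means activation above the run's mean compound activation plus 3 SD, cut at about 16% in these data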;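 further: peak over basal fluorescence ratio within a 140 s kinetic read after compound addition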
# Target sequence (P11229 whole entry, looked up): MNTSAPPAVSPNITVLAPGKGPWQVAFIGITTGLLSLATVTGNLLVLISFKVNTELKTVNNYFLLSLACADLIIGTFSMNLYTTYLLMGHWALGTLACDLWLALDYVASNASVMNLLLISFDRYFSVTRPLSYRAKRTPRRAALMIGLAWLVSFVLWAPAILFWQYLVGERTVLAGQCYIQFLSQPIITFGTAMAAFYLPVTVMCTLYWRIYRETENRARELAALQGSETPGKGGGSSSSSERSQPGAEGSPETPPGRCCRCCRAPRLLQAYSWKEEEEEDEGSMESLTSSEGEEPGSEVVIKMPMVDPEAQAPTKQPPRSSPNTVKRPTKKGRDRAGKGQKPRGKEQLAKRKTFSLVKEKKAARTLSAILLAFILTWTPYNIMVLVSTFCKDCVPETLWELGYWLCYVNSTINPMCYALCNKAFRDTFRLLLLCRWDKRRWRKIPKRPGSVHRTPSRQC
# CHRM1 antagonist – human M1 muscarinic receptor antagonists, primary screen, CHO-K1 cells, Fluo-8 calcium fluorescence, 1536-well; Muscarinic acetylcholine receptor M1 (Homo sapiens), P11229; CHO-K1 hM1, ACh EC80 antagonist; inhibition, % at 3 µM; 1.3% of 360,000 active; AID 588852, 2011;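 active means percent inhibition above its own plate's cutoff, namely the mean of that plate's compound wells plus 3 SD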;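 further: peak over basal fluorescence ratio during 140 s after agonist addition; 0% = ACh EC80 plus DMSO and 100% = DMSO alone without agonist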
# CHO-K1 Ca ag – counter-screen for M1 agonists: effect in parental CHO-K1 cells; Fluo-8 calcium fluorescence; scaled to maximal ATP response, vehicle zero; activation, % at 3 µM; 0.48% of 360,000 active; in the data active means activation above about 15%;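 further: untransfected CHO-K1 host cells lacking M1 receptor as counterscreen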
# M1 PAM parental – nonselective calcium activators in parental CHO-K1 cells, primary screen, counter-screen for M1 PAM project, cell-based, Fluo-8 calcium fluorescence, full deck, 1536-well. ATP EC20; 0% at ATP EC20, 100% at ATP max. activation, % at 3 µM. 0.02% of 360,000 active. AID 602247, 2012;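 active means activation above the run cutoff, the mean activation of all test compounds plus 3 SD, cut at about 40% in these data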;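 further: peak over basal fluorescence ratio in a 140 s read after ATP addition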
# M1 PAM – human M1 muscarinic receptor positive allosteric modulators, primary screen, CHO-K1 cells, Fluo-8 calcium fluorescence, 1536-well | Muscarinic acetylcholine receptor M1 (Homo sapiens), P11229 | 0.088% of 360,000 active | CHO-K1 hM1, ACh EC20; 0% = ACh EC20, 100% = maximal ACh | AID 588819, 2011 | activation, % at 3 µM; in the data active means activation above about 19%, passing the limit was not always enough
# Active calls of the source: *; x = no result given. Sampled rows, rich in hits. Any-hit rate of the full collection: about 2.3%.
SMILES,CHO-K1 Ca antag,CHRM1 agonist,CHRM1 antagonist,CHO-K1 Ca ag,M1 PAM parental,M1 PAM
CCCCCCC1CC(CCc2nc(=S)[nH][nH]2)C(=O)O1 (stereo not drawn),-5.5,-6.9,-2.5,-0.1,4.4,4.9
CCCNc1ncnc2nc[nH]c12,-3.1,-1.6,-6.3,-0.1,-8.9,5.7
CN(/N=C/c1ccc(-c2ccc([N+](=O)[O-])cc2)o1)c1ccccc1,30.1*,15.5,4.0,17.1*,-13.4,1.7
CCn1c(SCC(=O)NCc2ccc(F)cc2)nc2c(c1=O)SC(C)C2 (stereo not drawn),14.1,0.3,7.1,0.2,-4.4,3.6
N#Cc1ccc(-c2ccc(OCC(=O)Nc3cccnc3)cc2)cc1,11.6,3.1,18.4,17.7*,-19.7,-11.8
CCSc1nnc(NC(=O)c2ccccc2C)s1,-6.5,-5.9,52.9*,0.9,13.2,-12.1
C=CCOc1cccn2c(N(C=O)Cc3ccc(OC)cc3)c(CC)nc12,6.0,-1.7,-15.7,1.4,-2.6,6.4
CCOC(=O)C1(C)CCCN1C(=O)c1sccc1C (stereo not drawn),-2.5,-3.2,-11.0,0.5,1.7,7.4
Cc1ccc(Cl)cc1N1CCN(C(=O)C2CCN(S(=O)(=O)c3c(C)nn(C)c3C)CC2)CC1,16.0,9.5,21.7*,12.4,-1.5,-20.2
COc1ccc(NC(=O)C2(C)CCCN(C(C)C)C2)cc1F (stereo not drawn),0.3,-6.6,-2.5,0.1,-1.8,0.9
CN(C)CCNc1nc(Oc2cccc(F)c2)c2sccc2n1,0.4,-9.1,6.7,0.9,-4.3,-14.8
C=CCNC(=O)/C(=C/c1cccc([N+](=O)[O-])c1)NC(=O)c1ccco1,0.0,-3.6,-11.8,15.4*,18.8,11.7
S=C(NCCc1ccccc1)Nc1cccc2cnccc12,32.5*,1.3,28.1,12.0,-23.4,-1.5
CN(c1ccccc1)S(=O)(=O)c1cccc(NC(=O)c2ccc(Cl)c([N+](=O)[O-])c2)c1,3.1,-1.5,37.3*,7.6,-14.7,-17.6
CC1=NN(c2ccccc2)C(c2ccco2)C1 (stereo not drawn),-7.6,-1.5,-15.0,-0.4,6.0,9.5
c1ccc2c(CCNc3ncnc4nc[nH]c34)cccc2c1,23.6,6.8,54.4*,10.6,-2.4,-20.3
CCCCNC(=O)c1c(N)[nH]c(C(=O)c2ccccc2)c1-c1ccc(Cl)cc1,-16.0,x,x,-0.1,12.3,x
COc1ccc(CN2CCN(S(=O)(=O)c3ccc(NC(C)=O)cc3)CC2)cc1OC,-20.9,-1.4,-1.6,4.3,6.5,-1.0
CCn1c(CC(C)C)n[nH]c1=S,-4.9,-3.8,4.5,0.2,8.3,4.7
O=S(=O)(c1ccccc1)N(CC1CO1)c1ccccc1 (stereo not drawn),-9.0,-3.9,-4.3,15.7*,28.8,10.2
CCc1ccc2c(c1)C(c1ccc([N+](=O)[O-])cc1)=NNC(c1ccc(C)cc1)=N2,10.6,-7.7,3.5,18.2*,15.9,-0.6
Cn1c(SCCN2CCCC2)nnc1C1CCN(S(=O)(=O)c2cccc(F)c2)CC1,-12.7,-11.2,63.1*,1.5,9.8,-30.9
O=C1C2C3C=CC(C4CC34)C2C(=O)N1c1cccc2ccccc12 (stereo not drawn),-5.2,11.8,-7.5,18.2*,23.6,6.4
CC(C)Cn1c(SCC(=O)N2CCN(S(=O)(=O)c3ccccc3)CC2)nc2ccccc21,-0.7,-6.4,29.6*,2.9,17.3,-21.2
COc1ccc(Cc2c(C(C)(C)C)nc3c(C)cc(Br)cn23)c(C)c1,25.1*,-10.5,-2.8,0.3,9.5,0.3
SMILES,CHO-K1 Ca antag,CHRM1 agonist,CHRM1 antagonist,CHO-K1 Ca ag,M1 PAM parental,M1 PAM
N#CC1(NC(=O)COc2ccccc2[N+](=O)[O-])CCCCC1,-8.0,-6.4,37.3*,1.4,-8.4,-15.4
COc1ccccc1-c1cnc2c(c1)C(=O)N([C@@H](C)CO)C[C@@H](C)[C@H](CN(C)C(=O)c1cccnc1)O2,-12.8,-2.4,-18.6,1.5,20.3,4.2
NNC(=O)c1sccc1OCc1ccc(F)cc1,-3.0,-0.6,-11.9,1.3,10.8,12.4
CC(C)(C)NCc1cc(Cl)ccc1OCc1ccccc1F,3.3,-7.9,2.9,15.3*,15.7,0.8
COc1ccc(Cc2noc(CN3CCN(c4ccc(Cl)cn4)CC3)n2)cc1OC,4.1,-3.5,2.8,22.3*,0.2,0.9
Cc1ccc(OCC(=O)Nc2ccc(N3CCCC3)cc2)cc1C,-7.5,-8.5,21.0,0.0,5.5,-21.7
COc1cc(/C=C/C(=O)OC(C)C(=O)Nc2c(C)n(C)n(-c3ccccc3)c2=O)ccc1O (stereo not drawn),5.3,-1.9,-7.0,0.1,-4.7,5.7
CN(C)S(=O)(=O)c1ccc(-c2csc(N/N=C/c3ccc(O)cc3)n2)cc1,15.8,-1.0,37.3*,6.7,-9.5,-12.2
CC(C)C[C@H]1CN([C@@H](Cc2ccccc2)CN2CCC[C@@H]2CN2C(=O)C(=O)NC[C@@H]2Cc2ccc(O)cc2)C(=O)C(=O)N1CC1CCCCC1,30.2*,6.8,15.5,-0.1,-7.8,1.8
Cc1ccccc1COc1cccn2c(N(C)C(=O)CCC3CCCC3)c(C)nc12,-7.2,-5.4,38.5*,5.4,1.1,-29.7
Cc1ccc(Cn2c(O)c(N=O)c3ccccc32)cc1,19.3,19.6*,-5.2,2.4,-13.6,8.7
COc1ccc(NC(=O)c2ccccc2OCc2ccc(F)cc2)c(OC)c1,-23.4,-8.5,6.0,1.1,42.8*,-7.8
CC(C)N1CCC1(C)C(=O)Nc1nc2ccccc2[nH]1 (stereo not drawn),7.0,-5.3,-19.7,0.0,7.2,8.8
CC(OC(=O)c1ccc(F)c(S(=O)(=O)N2CCOCC2)c1)C(=O)NC1CCCC1 (stereo not drawn),26.8*,-1.5,-7.5,-0.2,-10.9,4.0
Cc1cc(C)c2c(=O)n(CC(=O)Nc3ccc(Br)c(C)c3)sc2n1,-1.2,0.5,-5.2,0.8,1.3,7.2
CN1CCN(C(=O)/C(=C/c2ccccc2)c2ccccc2)CC1,-4.7,-7.2,98.5*,8.7,24.8,-20.7
COc1cccc(CN(C)C(=O)c2cccc(S(=O)(=O)N3CCN(c4ccccc4)CC3)c2)c1OC,-9.1,1.4,11.0,11.6,-2.6,-11.7
CC1CCN(CC(=O)Nc2ccccc2-c2ccccc2)CC1,-17.3,-11.5,32.5*,-1.2,-11.3,-33.6

# Bioassay records from PubChem BioAssay.
